The results in this text go back to PubChem BioAssay.

Where “and” joins values, the source holds several entries; their conditions need not be identical. Equal entries are not always repeated. Calls of active or inactive are those of the source. Unless noted, no rule for the calls is given here.

As a reminder, the inhibition is the relative decrease from the control value, in per cent.

A short description of assay [1]: compounds altering circadian rhythm period length – cell-based, LOPAC library, luminescence reporter (AID 2774).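 Also: values are relative to mean of DMSO wells on each plate.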 The settings on record: circadian reporter cells, at 7 µM, actives lie on both sides.
The nature of assay [2]: antimalarial activity against Dd2 strain (AID 2302;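 active = growth inhibition above 50% at the single 2 µM test dose, taken to imply half-maximal potency below 2 µM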;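 also: 0% = DMSO untreated growth and 100% = chloroquine plus artemisinin killed control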). The settings on record: P. falciparum Dd2 in RBCs, LDH growth readout, 72 h; at 2 µM; stronger effect = higher value.
Assay [3] in a line: human hepatoma cell viability loss – ATP luminescence, cytotoxicity control for P. falciparum antimalarial project, primary screen (AID 2303;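 active = inhibition above 50%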;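 also: 0% = DMSO wells and 100% = digitonin-killed cells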). The settings on record: HepG2 viability, 24-48 h, at 10 µM, stronger effect = higher value.
Assay [4] deals with L-lactate dehydrogenase (Plasmodium falciparum (isolate CDC / Honduras)) (UniProt Q27743). The assay can be described thus: PfLDH activity inhibition – cell lysate, 3D7 strain, counter-screen for P. falciparum growth inhibition project (AID 2304).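 Also: 0% = vehicle and 100% = reference inhibitor.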 To be noted: P. falciparum 3D7 crude extract, LDH APAD/NBT absorbance; at 2 µM; stronger effect = higher value.
The nature of assay [5]: inhibition of 3D7 malaria parasite growth – strain 3D7 (AID 2306).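 Also: 0% = DMSO wells and 100% = chloroquine plus artemisinin control wells.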 To be noted: P. falciparum 3D7 erythrocytic growth, LDH absorbance, 72 h; at 2 µM; stronger effect = higher value.
Assay [6] can be described thus: growth inhibition, single agent or in combination, cell-based, chromothripsis tumors, cisplatin or BGB combos (AID 1671449; in the data active = inhibition above about 80%;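 also: cells exposed for 96 hours; 0% = vehicle DMSO and 100% = killing by high DMSO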). To be noted: LFS_MB_P medulloblastoma cells.
Assay [7] can be described thus: growth inhibition, single agent and combos, cell-based, chromothripsis tumors, cisplatin or BGB combos (AID 1671450; in the data active = inhibition above about 80%;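 also: cells exposed to compound for four days; 0% = vehicle DMSO and 100% = cell killing by high DMSO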). The settings on record: HDN33 neuroblastoma cells, stronger effect = higher value.
The nature of assay [8]: growth inhibition, single agents and combos, ICB984, cell-based, cisplatin or BGB combos, synergistic combos for chromothripsis tumors (AID 1671451).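 Also: cells exposed for 96 hours before readout; 0% = vehicle DMSO and 100% = killing by high DMSO.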 To be noted: ICB984 medulloblastoma cells, drug combinations, stronger effect = higher value.
Assay [9] in a line: growth inhibition, single agents and combos, LFS_MB_1R, cell-based, cisplatin or BGB combos, synergistic combos for chromothripsis tumors (AID 1671452; in the data active = inhibition above about 80%;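 also: cells exposed for 96 hours before readout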). The settings on record: LFS_MB_1R medulloblastoma cells, stronger effect = higher value.
The nature of assay [10]: growth inhibition, single agents and combos, HTB85, cell-based, BGB or cisplatin IC20 combos, synergistic combos for chromothripsis tumors (AID 1671453; in the data active = inhibition above about 80%;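 also: cells exposed for 96 hours before readout; 0% = vehicle DMSO and 100% = high DMSO killing control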). The settings on record: HTB85 osteosarcoma cells, drug combinations, stronger effect = higher value.
The nature of assay [11]: growth inhibition, single agents and combos, CRL2098, cell-based, BGB or cisplatin IC20 combos, synergistic combos for chromothripsis tumors (AID 1671454; in the data active = inhibition above about 80%;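 also: cells exposed for 96 h before readout; 0% = vehicle DMSO and 100% = killing by high DMSO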). To be noted: CRL2098 osteosarcoma cells, drug combinations, stronger effect = higher value.
A short description of assay [12]: growth inhibition, single agents and combos, HD-MB03, cell-based, BGB or cisplatin IC20 combos, synergistic combos for chromothripsis tumors (AID 1671455; in the data active = inhibition above about 83%;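 also: 0% = vehicle DMSO and 100% = high DMSO as cytotoxic control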). The settings on record: HD-MB03 medulloblastoma cells, stronger effect = higher value.
A short description of assay [13]: growth inhibition, single agents and combos, UWB1.289, cell-based, BGB or cisplatin combos, synergistic combos for chromothripsis tumors (AID 1671456; in the data active = inhibition above about 80%;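 also: cells exposed to compound for four days; 0% = vehicle DMSO and 100% = killing by high DMSO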). To be noted: UWB1.289 ovarian carcinoma cells, stronger effect = higher value.
Assay [14] can be described thus: growth inhibition, single agents and combos, LFS_MB_2R, cell-based, cisplatin combos, synergistic combos for chromothripsis tumors (AID 1671457; in the data active = inhibition above about 80%;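 also: cells exposed to compound for four days before readout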). To be noted: LFS_MB_2R medulloblastoma cells, stronger effect = higher value.
Assay [15] in a line: growth inhibition, MDA-MB-436, cell-based, BGB or cisplatin combos, synergistic combos for chromothripsis tumors (AID 1671458).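 Also: cells exposed for 96 hours; 0% = vehicle DMSO and 100% = killing by high DMSO.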 The settings on record: MDA-MB-436 breast carcinoma growth inhibition, drug combinations, stronger effect = higher value.
A short description of assay [16]: UWB1.289_BRCA1 ovarian cancer growth, cell-based, BGB or cisplatin combinations (AID 1671459; in the data active = inhibition above about 80%). The settings on record: UWB1.289 BRCA1 ovarian carcinoma, drug combinations, stronger effect = higher value.
Assay [17] in a line: drug combination toxicity in non-malignant astrocytes – cell-based, BGB or cisplatin IC20 combos, cytotoxicity control for chromothriptic childhood tumor combination screen (AID 1671460; in the data active = inhibition above about 80%;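 also: cells exposed to compounds for 96 hours before viability readout; 0% = vehicle and 100% = killing control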). The settings on record: Human astrocytes, viability inhibition, drug combinations, at 0.5 µM, stronger effect = higher value.
A short description of assay [18]: BT084 cell growth, single and combined drugs, ICGC_MB145, cisplatin and BGB IC40 combos (AID 1671461; in the data active = inhibition above about 80%;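 also: cells exposed to drugs for 96 hours; 0% = vehicle DMSO and 100% = high DMSO full killing control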). The settings on record: BT084 medulloblastoma cells, drug combinations, stronger effect = higher value.
A short description of assay [19]: RCMB18 cell growth, single agent and combined, cisplatin and BGB IC40 combos (AID 1671462; in the data active = inhibition above about 80%;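 also: cells exposed to compound for four days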). To be noted: RCMB18 medulloblastoma cells, stronger effect = higher value.
Assay [20] in a line: CRL1545 cell growth, single agent and combined, cisplatin and BGB IC20 combos (AID 1671464; in the data active = inhibition above about 80%;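 also: cells exposed to compound for 96 hours before readout; 0% = vehicle DMSO and 100% = high DMSO killing control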). To be noted: CRL1545 osteosarcoma cells, stronger effect = higher value.
Assay [21] in a line: galactose survival enhancers in mitochondrial complex I cybrids – cell-based, galactose medium, ATP luminescence, primary screen (AID 1645843;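 active = z-score of at least 1.8 in each of two replicates, scored against plate mean and spread of sample wells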;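 also: positive z means more ATP and so rescue of galactose-driven cybrid death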). The settings on record: complex I mutant cybrid cells, 72 h, stronger effect = higher value.
Setting [22] is: measured here: combination with BGB IC40, at 0.05 µM.
Where [23] appears, read: measured here: with BGB IC20 combination, at 0.5 µM.
[24] abbreviates: measured here: with cisplatin IC20 combination, at 0.5 µM.
The mark [25] stands for this setting: measured here: combination with cisplatin, at 0.5 µM.
[26] abbreviates: measured here: combination with cisplatin, at 5 µM.

Chain of L-lactate dehydrogenase (Plasmodium falciparum (isolate CDC / Honduras)) (Q27743 whole entry, looked up): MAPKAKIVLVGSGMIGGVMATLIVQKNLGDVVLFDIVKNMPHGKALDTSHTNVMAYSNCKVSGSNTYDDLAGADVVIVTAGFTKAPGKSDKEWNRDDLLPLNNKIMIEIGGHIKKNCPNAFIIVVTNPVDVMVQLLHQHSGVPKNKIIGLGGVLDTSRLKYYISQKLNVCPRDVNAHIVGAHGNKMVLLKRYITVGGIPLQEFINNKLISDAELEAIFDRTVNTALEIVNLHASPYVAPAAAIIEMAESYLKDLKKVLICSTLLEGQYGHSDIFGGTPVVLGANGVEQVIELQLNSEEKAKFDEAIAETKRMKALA

Consider `C=CCN1CCC2(C)c3cc(O)ccc3CC1C2C` (centres undefined), for which the period change in [1] is -0.18 h (inactive).

As for `Oc1ccc2c3c1O[C@H]1[C@@H](O)CC[C@@]4(O)C(C2)N(CC2CCC2)CCC314` (some centres undefined), the period change in assay [1] was -0.2 h (inactive).

For the molecule `C[C@]12CC[C@H]3[C@@H](CCC4C[C@H](O)CC[C@@]43C)[C@@H]1CC[C@@H]2O` (some centres undefined), the period change in assay [1] was 0.065 h (inactive).

With `Cc1ccc(C[C@H](C)NC[C@H](O)c2cccc(C(F)(F)F)c2)cc1`, the growth inhibition in assay [2] was 54% (active); in [5], 100% (active). The results for the inhibition in assay [3] and in assay [4] were 5% (inactive) and -1% (inactive), respectively.

With `COc1cc(C2c3cc4c(cc3C(O)C3COC(=O)C23)OCO4)cc(OC)c1OC` (centres undefined), the inhibition in [6] (at 0.5 µM, stronger effect = higher value) was 9.19% (inactive); in assay [6] (measured here: combination with BGB IC20, at 0.005 µM), -13.4%; in [6] (measured here: combination with BGB IC40, at 0.005 µM) it was -36%; in [6] (setting [22]), 14.5%; in [6] (measured here: combination with cisplatin, at 0.5 µM, stronger effect = higher value), -15.6%; in [6] (measured here: combination with cisplatin, at 5 µM, stronger effect = higher value) it was 45.9%. For the same molecule, the inhibition in assay [7] (BGB combo, at 5 µM) is 67.6%; in assay [7] (at 0.5 µM), 76.5% (inactive); in [7] (cisplatin combo, at 5 µM) it was 70.5%; in assay [7] (setting [23]), 69.9%; in assay [7] (setting [24]) it was 66.6%; in assay [7] (single agent, at 5 µM), 91.8%. For the same molecule, the inhibition is 44.2% in assay [8] (BGB IC20 combo, at 0.005 µM); 19.6% in assay [8] (BGB IC40 combo, at 0.005 µM); 10.9% in [8] (BGB IC40 combo, at 0.05 µM); -21.6% (inactive) in assay [8] (at 0.5 µM); 7.4% in assay [8] (cisplatin combo, at 0.05 µM); -22.1% in [8] (cisplatin combo, at 0.5 µM). Further, the inhibition in assay [8] (cisplatin combo, at 5 µM) is 19.8%; in assay [8] (measured here: 5 uM single agent, at 5 µM), 19.6%; in assay [9] (at 0.5 µM), 38.7% (inactive); in [9] (setting [22]), 42.5%; in assay [9] (setting [25]), 54.6%; in assay [9] (setting [26]), 60.9%. The inhibition was 72.2% (inactive) in assay [10] (at 0.5 µM); 55.2% in [10] (measured here: with BGB IC20, at 0.5 µM); 54% in [10] (measured here: with BGB IC20, at 5 µM); 72.6% in assay [10] (measured here: with cisplatin IC20, at 0.5 µM); 73% in assay [10] (measured here: with cisplatin IC20, at 5 µM); 89.8% in [10] (single agent, at 5 µM). In addition, the inhibition in assay [11] (at 0.5 µM) is 38.6% (inactive); in assay [11] (measured here: combination with BGB at IC20, at 0.5 µM), 34.3%; in [11] (measured here: combination with cisplatin at IC20, at 0.5 µM), 46.2%; in [12] (at 0.5 µM) it was 83.8% (active); in assay [12] (measured here: combo with BGB at IC20, at 0.5 µM) it was 82.3%; in [12] (measured here: combo with cisplatin at IC20, at 0.5 µM), 76.1%. Also, the inhibition was 44.8% (inactive) in assay [13] (at 0.5 µM); 11.9% in assay [13] (measured here: inhibition with BGB combination, at 0.05 µM); 39.3% in [13] (measured here: inhibition with cisplatin combination, at 0.05 µM); 33.5% (inactive) in [14] (at 0.5 µM); 48.6% in assay [14] (setting [25]); 47.1% in [14] (setting [26]). The inhibition in [15] (at 0.5 µM) was 69.7% (inactive); in [15] (measured here: BGB combination, at 0.5 µM), 58.4%; in [15] (measured here: BGB combination, at 5 µM), 53.6%; in assay [15] (measured here: cisplatin combination, at 0.5 µM) it was 72.1%; in assay [15] (measured here: cisplatin combination, at 5 µM), 74.9%; in assay [16] (BGB combination, concentration series, at 5 µM) it was 71.3%. The inhibition in assay [16] (at 0.5 µM) was 57.4% (inactive); in assay [16] (cisplatin combination, concentration series, at 5 µM), 70.5%; in assay [17], 85.4% (active); in assay [17] (measured here: combo with BGB IC20) it was 85.6%; in assay [17] (measured here: combo with cisplatin IC20), 76.9%; in assay [18] (at 0.5 µM), 45.2% (inactive). Further, the inhibition is 43.7% in assay [18] (cisplatin combination, at 0.5 µM); 48.4% in assay [18] (cisplatin combination, at 5 µM); 22.9% in [18] (measured here: BGB IC40 combination 0.05 uM, at 0.05 µM); 62.7% in [18] (single agent, at 5 µM); 21.7% (inactive) in [19] (at 0.5 µM); 29.2% in assay [19] (cisplatin combo, at 5 µM). Moreover, the inhibition in [19] (measured here: BGB IC40 combination, at 0.05 µM) is 11.1%; in assay [19] (setting [25]), 20.9%; in assay [19] (single agent, at 5 µM) it was 18.7%; in assay [20] (at 0.5 µM) it was 74.4% (inactive); in assay [20] (setting [23]), 70.7%; in assay [20] (setting [24]), 76.3%. Also, the inhibition in [20] (single agent, at 0.05 µM) was determined as 49.3%; in [20] (single agent, at 5 µM) it was 85.7%.

In the case of `N[C@@H](Cn1cc(I)c(=O)[nH]c1=O)C(=O)O`, the period change in [1] was -0.19 h (inactive).

Consider `COC(=O)c1ccc(CC(C)NCC(O)c2cccc(C(F)(F)F)c2)cc1` (centres undefined), for which the growth inhibition in assay [2] is 87% (active) and 73% (active); in assay [5], 97% (active) and 94% (active). The inhibition in assay [3] was -8% (inactive) and -9% (inactive); in assay [4], -4% (inactive) and -1% (inactive).

Consider `COC(=O)/C=C/c1ccc(CC(C)NCC(O)c2cccc(C(F)(F)F)c2)cc1` (centres undefined), for which the figures for the growth inhibition in assay [2] and in [5] were 96% (active) and 97% (active), respectively. Also, the inhibition in assay [3] was 16% (inactive); in [4] it was 0% (inactive).

`CCN1CCCC(N2CCN3CCCC3C2)C1` (centres undefined): the z-score in [21] was -0.225 (inactive).

On to `C[C@]12CC[C@H](OS(=O)(=O)O)CC1=CC[C@@H]1[C@@H]2CC[C@]2(C)C(=O)CC[C@@H]12`, for which the period change in [1] is -0.035 h (inactive).

As for `Nc1ncnc2c1ncn2C1OC2COP(O)(=S)O[C@@H]2[C@@H]1O` (some centres undefined), the period change in assay [1] was -0.125 h (inactive).

On to `COc1cc(CCN)ccc1O`, for which, in [1], the period change was -0.1 h (inactive).

Turning to `CC1=C[C@@H]2c3cccc4[nH]cc(c34)C[C@H]2N(C)C1`, the period change in assay [1] is 0.28 h (inactive).

Turning to `C#CCOc1ccc(CC(C)NCC(O)c2cccc(C(F)(F)F)c2)cc1` (centres undefined), the growth inhibition in [2] was 74% (active) and 84% (active); in assay [5], 90% (active) and 93% (active). Further, the inhibition in [3] was 5% (inactive) and 28% (inactive); in [4], 1% (inactive) and -2% (inactive).

Regarding `CC[C@@H]1/C=C/C=C/C[C@H](C)[C@@H](O)[C@](C)(O)C(=O)[C@H](C)[C@@H](O)[C@H](C)C(=O)[C@H](C)[C@@H](O)[C@H](C)/C=C/C(=O)O[C@H]2[C@@H](C)[C@@H](CC1)O[C@@]1(CC[C@@H](C)[C@@H](CC(C)O)O1)[C@@H]2C` (some centres undefined), the period change in assay [1] is -1.77 h (inactive).
